PfG6PD inh: PfG6PD (Plasmodium falciparum) enzyme inhibition; PfGluPho enzyme, NADPH resazurin-diaphorase fluorescence; inhibition, % at 20 µM; 350,000 tested, 0.78% active;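 active = inhibition reaching at least a set limit at 20 µM in the primary screen, cut at about 59% in these data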
Cardio protect: protects H9c2 cardiomyocytes from peroxide injury; H2O2 injury protection, ATPLite, 2 h; protection from H2O2 cell death, % at 20 µM; 360,000 tested, 0.63% active; AID 588492;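 active = compounds giving at least 50% protection of heart cells from peroxide-induced death in the single-dose screen, raw or plate-pattern-corrected value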
ALR H2O2 inh: blocks human ALR sulfhydryl oxidase activity; inhibition, % (no concentration beside the values); P55789; 290,000 tested, 3.8% active; purified ALR, DTT oxidation, H2O2 HRP-luminol luminescence;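 active = mean replicate inhibition above about 79%, with every replicate also reaching it, limit read from the data; inconclusive = only one of the two criteria met; inactive = mean below limit and not every replicate reaching it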
M18AAP inhibitor: PfM18AAP enzyme inhibition | recombinant PfM18AAP, H-Glu-NHMec fluorogenic cleavage | inhibition, % at 7.35 µM | 290,000 tested, 1.2% active;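 active = inhibition above the campaign mean inhibition over all tested compounds plus 3 SD, cut at about 28% in these data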
PHOSPHO1 block: PHOSPHO1 (human) inhibition; recombinant PHOSPHO1, absorbance phosphatase assay; inhibition, % at 13.3 µM; 290,000 tested, 1.1% active; in the data active = inhibition above about 60%
Target sequence (Q8TCT1 whole entry, looked up): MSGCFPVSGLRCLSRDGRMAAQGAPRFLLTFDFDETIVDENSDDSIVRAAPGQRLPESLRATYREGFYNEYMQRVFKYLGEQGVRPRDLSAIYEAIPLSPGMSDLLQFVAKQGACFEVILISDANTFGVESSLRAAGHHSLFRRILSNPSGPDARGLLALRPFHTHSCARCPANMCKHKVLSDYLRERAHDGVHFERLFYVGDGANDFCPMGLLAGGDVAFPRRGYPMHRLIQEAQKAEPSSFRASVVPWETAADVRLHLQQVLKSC
Hits are given with their value; – = inactive; ? = inconclusive; · = no result given. In the library only some 5.6% were active in any assay of this set; here they are far more common.

SMILES	PfG6PD inh	Cardio protect	ALR H2O2 inh	M18AAP inhibitor	PHOSPHO1 block
CCN(CCNS(=O)(=O)c1ccc2[nH]c(=O)sc2c1)c1ccccc1	–	–	98	–	–
COc1cccc(/C=C2/SC(=O)N(C)C2=O)c1OCc1ccc(C(=O)O)cc1	–	–	–	28.9	–
COc1cc(O)cc2occ(-c3ccc(O)cc3)c(=O)c12	–	–	98	–	–
Cc1[nH]c2ccccc2c1C(c1ccncc1)N1CCC(C)CC1 (configuration not stated)	–	–	97	–	–
CCc1c(C(=O)NCc2cnn(C)c2)csc1C	–	–	98	–	–
COc1ccc(N=Cc2cc(Cc3ccccc3Cl)cc([N+](=O)[O-])c2O)cc1OC	–	76	–	–	–
CN(C)CCNC(=S)Nc1ccc(-c2nc3ccccc3[nH]2)cc1	–	–	·	–	–
CC(=O)C1=C(c2cccc([N+](=O)[O-])c2)N(C(C)=O)n2c(C)nnc2S1	–	–	97.7	–	–
COc1cc(/C=C(\C#N)c2[nH]nc(N)c2C#N)cc(OC)c1O	–	–	–	–	–
Fc1cc(Cl)ccc1NC1=NCCCCC1	–	–	–	–	–
Cn1nc(C(C)(C)C)cc1NC(=O)C1(C)CCN1C(=O)C1(c2ccccc2)CC1 (configuration not stated)	·	–	·	·	·
CCCc1cc(-c2nc(N)ncc2-c2ccc3c(c2)OCCCO3)c(O)cc1OC	71	–	–	–	–
O=C(COC(=O)c1ccccn1)NCCc1ccc(Cl)cc1	–	–	–	·	·
Cc1ccc2c(c1)-n1c(nc3cc(F)ccc3c1=O)C(Cc1ccc(O)cc1)NC2=O (configuration not stated)	·	·	–	·	·
Cc1nn(-c2nnc(C)c(=O)[nH]2)c(C)c1SCC(=O)Nc1ccc(F)cc1	–	–	98.9	–	–
CCn1ccnc1CN(C)Cc1nc(-c2ccc(C(=O)OC)cc2)no1	–	–	–	–	60
O=C(O)c1cc(-c2ccc(/C=c3\sc4nc5ccc(Br)cc5n4c3=O)o2)ccc1Cl	·	·	93	–	–
O=C(CSc1nc(=O)n(CCN2CCOCC2)c2c1CCC2)Nc1ccc(OC(F)(F)F)cc1	–	–	97	·	·
CCOc1ccc(NC(=O)CN(C)C(=O)c2ccc(OCC(=O)N3CCOCC3)c(OC)c2)cc1OCC	–	–	·	·	·
O=C(Cn1nc(-c2ccccc2)oc1=O)OCC(=O)c1ccc(F)c(F)c1	–	–	·	·	·
N/C(Cn1cncn1)=N\NC(=O)c1ccc(Cl)cc1Cl	–	–	–	–	–
Cc1ccc(Cl)cc1NC(=O)CSC(N)=O	–	–	98	–	–
Cc1cccc(N2C(=O)CSC2c2cccnc2)c1 (configuration not stated)	–	–	99	–	–
COc1ccccc1-c1cncc(NC(C)=O)n1	·	–	·	·	·
N#CC1=C(S)N=C(N)C(c2nc(-c3ccccc3)cs2)C12CCCC2 (configuration not stated)	–	–	–	–	–
SMILES	PfG6PD inh	Cardio protect	ALR H2O2 inh	M18AAP inhibitor	PHOSPHO1 block
CSCCC(NC(=O)c1ccccc1)C(=O)OCC(=O)NCc1ccco1 (configuration not stated)	–	–	–	·	·
CCOc1ccc(Br)cc1S(=O)(=O)NC1CCCC1	–	–	–	·	·
Cc1ccc(CC(=S)N2CCOCC2)cc1	–	–	–	28.7	–
O=C(CCc1ccccc1)NNC(=S)NCCc1ccccc1	–	–	–	–	–
Cc1ccc(-n2c(-c3ccccc3)c[nH]c2=S)cc1	–	–	–	–	–
Cc1ccc(C)c(S(=O)(=O)N2CCN(C(=O)[C@@H]3CCCN3C(=O)c3cccs3)CC2)c1	–	–	–	·	·
COc1cc(NC(=O)C2CCN(S(=O)(=O)c3ccc4[nH]c(=O)oc4c3)CC2)cc(OC)c1	–	–	–	–	–
O=C(Nc1ccccc1)N1CCN(c2ccccc2)CC1	–	–	·	·	·
CCCC(=O)Nc1sc2c(c1C(=O)Nc1ccccn1)CCCC2	–	–	97	–	–
COc1ccc(Cc2c(-c3cccc(Cl)c3)nc3c(C)cc(Br)cn23)c(C)c1	·	–	·	·	·
Cc1ccc(NC(=O)c2cc(S(=O)(=O)N3CCCCC3)ccc2N2CCOCC2)c(C)c1	–	–	·	·	·
S=C(N/N=C/c1ccc(Cl)cc1)N1CCOCC1	–	–	–	29.9	–
COc1ccc(OCC(=O)NNC(=O)C(=O)Nc2ccccc2)cc1	–	–	–	·	·
CCOc1ccc(N(CC(=O)NN=C2CCN(C)CC2)S(C)(=O)=O)cc1	–	–	91	–	–
